Results taken from PubChem BioAssay (NCATS).
Results filed as inconclusive are left out. Entries that show only a call come without a potency. Active and inactive are the calls of the source. Calls come from the whole dose curve.

Experiments:
[1] = Primary qHTS for Huh7 cytotoxicity: counterscreen for inhibitors of MERS-S pseudotyped particle cell entry (AID 1479147)
[2] = Primary qHTS for inhibitors of MERS-S pseudo-typed particle cell entry (AID 1479149); note: nearly all actives have a fitted effect of over 60% in size
[3] = Primary qHTS for Vero E6 cytotoxicity: counterscreen for inhibitors of SARS-S pseudo-typed particle cell entry (AID 1479150)

Row | Structure (SMILES) | Potency [1] | Potency [2] | Potency [3]
1 | CN1CCN(c2cc3c(cc2F)c(=O)c(C(=O)O)cn3-c2ccc(F)cc2)CC1 | inactive | inactive | inactive
2 | CC(C)C[C@@H]1[C@H](c2ccccc2)OC(=O)N1CCCN1CCCCCC1 | inactive | – | inactive
3 | CN(C)CCOC1=Cc2ccccc2Sc2ccc(Cl)cc21 | inactive | – | inactive
4 | CC(=O)c1ccc2c(c1)N(CCCN(C)C)c1ccccc1S2 | inactive | – | inactive
5 | CN(C)CCCOc1nn(Cc2ccccc2)c2ccccc12 | inactive | – | inactive
6 | NS(=O)(=O)c1cc2c(cc1Cl)NCNS2(=O)=O | inactive | – | inactive
7 | OCCN1CCN(CCCN2c3ccccc3C=Cc3ccccc32)CC1 | inactive | – | inactive
8 | C#C[C@]1(OC(C)=O)CC[C@H]2[C@@H]3CCC4=C[C@@H](OC(C)=O)CC[C@@H]4[C@H]3CC[C@@]21C | inactive | – | inactive
9 | O[C@@H](COc1cccc2ncccc12)CN1CCN(C2c3ccccc3[C@@H]3[C@H](c4ccccc42)C3(F)F)CC1 (stereo not given in full) | inactive | – | inactive
10 | O=C(Nc1ccc(Cl)cc1)Nc1ccc(Cl)c(C(F)(F)F)c1 | inactive | – | inactive
11 | CC1(C)CCC(C)(C)c2cc(NC(=O)c3ccc(C(=O)O)cc3)ccc21 | inactive | – | inactive
12 | Clc1ccc(C(Cn2ccnc2)OCc2c(Cl)cccc2Cl)c(Cl)c1 (stereo not given) | inactive | – | inactive
13 | CC(C)(C)c1ccc(C(=O)CCCN2CCC(OC(c3ccccc3)c3ccccc3)CC2)cc1 | inactive | – | inactive
14 | CCCOC(C(=O)OC1CCN(C)CC1)(c1ccccc1)c1ccccc1 | inactive | – | inactive
15 | Fc1ccc(C(c2ccc(F)cc2)N2CCN(C/C=C/c3ccccc3)CC2)cc1 | inactive | – | inactive
16 | CCCCN(CCCC)CC(O)c1cc(Cl)cc2c1-c1ccc(Cl)cc1/C2=C/c1ccc(Cl)cc1 (stereo not given) | inactive | – | inactive
17 | COC(=O)C1=C(C)NC(C)=C(C(=O)OC(C)(C)CN(C)CCC(c2ccccc2)c2ccccc2)C1c1cccc([N+](=O)[O-])c1 (stereo not given) | inactive | – | inactive
18 | COc1cc(N)c(Cl)cc1C(=O)NC1CCN(Cc2ccccc2)CC1 | inactive | – | inactive
19 | CCCCN(CCCC)CCC(O)c1cc2c(Cl)cc(Cl)cc2c2cc(C(F)(F)F)ccc12 (stereo not given) | inactive | – | inactive

Row | Structure (SMILES) | Potency [1] | Potency [2] | Potency [3]
20 | CN(C)CCOc1ccccc1Cc1ccccc1 | inactive | – | inactive
21 | CN1CCC(OC(c2ccccc2)c2ccccc2)CC1 | inactive | – | inactive
22 | CCCCc1cc2ccccc2c(OCCN(C)C)n1 | inactive | – | inactive
23 | O=C(CCCN1CC=C(n2c(=O)[nH]c3ccccc32)CC1)c1ccc(F)cc1 | inactive | – | inactive
24 | CN1CCCCC1CCN1c2ccccc2Sc2ccc(S(C)=O)cc21 (stereo not given) | inactive | – | inactive
25 | Clc1ccc2c(c1)CCc1cccnc1C2=C1CCNCC1 | inactive | – | inactive
26 | O=c1[nH]c2ccccc2n1CCCN1CCN(C(c2ccccc2)c2ccccc2)CC1 | inactive | – | inactive
27 | C[C@@H](CN(C)C)CN1c2ccccc2Sc2ccccc21 | inactive | – | inactive
28 | CN1CC(=O)N2[C@H](c3ccc4c(c3)OCO4)c3[nH]c4ccccc4c3C[C@@H]2C1=O | inactive | – | inactive
29 | COCCOC(=O)C1=C(C)NC(C)=C(C(=O)OC/C=C/c2ccccc2)C1c1cccc([N+](=O)[O-])c1 (stereo not given) | inactive | – | inactive
30 | COc1cccc(CCc2ccccc2OCC(CN(C)C)OC(=O)CCC(=O)O)c1 (stereo not given) | inactive | – | inactive
31 | CC(=O)c1ccc2c(c1)N(CCCN1CCC(CCO)CC1)c1ccccc1S2 | inactive | – | inactive
32 | COc1ccccc1N1CCN(CC(O)COc2cccc3ccccc23)CC1 (stereo not given) | inactive | – | inactive
33 | OC(CCCN1CCCCC1)(c1ccccc1)c1ccccc1 | inactive | – | inactive
34 | CO[C@@H]1[C@@H](O[C@@H]2O[C@H](C)[C@@H](O[C@H]3C[C@@](C)(O)[C@@H](O)[C@H](C)O3)[C@H](N(C)C)[C@H]2O)[C@@H](CC=O)C[C@@H](C)[C@@H](O[C@@H]2CC[C@H](N(C)C)[C@@H](C)O2)/C=C/C=C/C[C@@H](C)OC(=O)C[C@H]1OC(C)=O | inactive | – | inactive
35 | COc1ccc2c(c1)c(CC(=O)O)c(C)n2C(=O)c1ccc(Cl)cc1 | inactive | – | inactive
36 | O=C(CCCN1CCN(c2ccc(F)cc2)CC1)NC1c2ccccc2CSc2ccccc21 (stereo not given) | inactive | – | inactive
37 | COC(=O)[C@H]1[C@H]2C[C@@H]3c4[nH]c5cc(OC)ccc5c4CCN3C[C@H]2C[C@@H](OC(=O)/C=C/c2ccc(O)c(OC)c2)[C@@H]1OC | inactive | – | inactive
